Common to all, as to assay: DAPPL (digital affinity profiling via proximity ligation, sequencing); 10 mM Tris-HCl pH 7.5, 50 mM NaCl, 1 mM DTT, 4% glycerol, room temperature, 30 min; GST-TFs on glutathione beads, 16-mer random dsDNA library, 0.1% formaldehyde crosslink after washing; high values mean tight binding
Conditions in all cases: protein: recombinant; tags: N-terminal GST; dsDNA, one strand shown

Experiment [1] has as its target T1, FLI1 (Homo sapiens, UniProt Q01543 1-452).
T1 sequence: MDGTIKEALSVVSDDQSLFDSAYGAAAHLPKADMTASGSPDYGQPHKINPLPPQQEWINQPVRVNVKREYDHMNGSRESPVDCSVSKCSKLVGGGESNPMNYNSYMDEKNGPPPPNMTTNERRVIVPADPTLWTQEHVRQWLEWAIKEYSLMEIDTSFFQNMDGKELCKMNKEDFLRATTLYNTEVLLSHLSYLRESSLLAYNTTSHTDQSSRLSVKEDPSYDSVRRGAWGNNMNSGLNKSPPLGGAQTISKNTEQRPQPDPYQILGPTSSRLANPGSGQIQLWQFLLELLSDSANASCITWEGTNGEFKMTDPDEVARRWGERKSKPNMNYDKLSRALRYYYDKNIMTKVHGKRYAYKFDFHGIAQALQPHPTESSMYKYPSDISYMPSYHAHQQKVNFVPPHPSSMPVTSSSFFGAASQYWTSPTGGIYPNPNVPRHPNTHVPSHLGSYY
In outline: (§1)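 GST fusions of human transcription factors were expressed in yeast and captured with glutathione beads. Once given DNA barcodes and pooled alongside a tag-only sample, they were incubated for 30 min at room temperature with 200 nmole of a random double-stranded 16-mer DNA library in Tris/NaCl/DTT/glycerol buffer, then washed, crosslinked (0.1% formaldehyde), proximity-ligated, PCR-amplified and sequenced on an Illumina NextSeq500. The binding signal of each hexamer is its read frequency for a factor divided by its frequency for the tag-only sample.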

The target in experiment [2] is T2, ELK1 (Homo sapiens, UniProt P19419 1-428).
T2 sequence: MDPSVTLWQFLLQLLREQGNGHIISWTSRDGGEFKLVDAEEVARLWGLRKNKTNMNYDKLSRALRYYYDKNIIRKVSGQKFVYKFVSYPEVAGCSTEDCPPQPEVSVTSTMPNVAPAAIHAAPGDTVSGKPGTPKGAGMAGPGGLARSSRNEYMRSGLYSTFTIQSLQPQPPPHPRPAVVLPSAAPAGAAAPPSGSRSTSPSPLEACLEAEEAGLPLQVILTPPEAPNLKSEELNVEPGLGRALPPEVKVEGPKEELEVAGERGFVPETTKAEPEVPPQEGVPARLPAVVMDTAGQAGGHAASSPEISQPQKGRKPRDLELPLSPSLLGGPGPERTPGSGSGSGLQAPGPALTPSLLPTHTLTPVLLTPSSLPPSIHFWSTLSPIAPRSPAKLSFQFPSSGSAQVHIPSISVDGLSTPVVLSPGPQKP
In outline:
as §1

The target of experiment [3] is T3, GABPA (Homo sapiens, UniProt Q06546 1-454).
T3 sequence: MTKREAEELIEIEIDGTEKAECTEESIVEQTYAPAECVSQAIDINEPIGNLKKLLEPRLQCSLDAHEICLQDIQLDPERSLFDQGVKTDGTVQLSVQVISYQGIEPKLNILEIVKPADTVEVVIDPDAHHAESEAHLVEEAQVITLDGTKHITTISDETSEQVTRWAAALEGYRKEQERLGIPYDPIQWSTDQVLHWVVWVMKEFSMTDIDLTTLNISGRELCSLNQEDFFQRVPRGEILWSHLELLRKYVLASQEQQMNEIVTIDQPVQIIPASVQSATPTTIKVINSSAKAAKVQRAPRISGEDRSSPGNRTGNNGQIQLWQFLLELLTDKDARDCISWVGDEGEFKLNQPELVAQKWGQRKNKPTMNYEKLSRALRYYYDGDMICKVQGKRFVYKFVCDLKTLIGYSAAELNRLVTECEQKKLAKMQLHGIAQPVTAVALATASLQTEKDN
In outline:
as §1

Experiment [4] concerns the target T4, ERG (Homo sapiens, UniProt P11308 1-479).
T4 sequence: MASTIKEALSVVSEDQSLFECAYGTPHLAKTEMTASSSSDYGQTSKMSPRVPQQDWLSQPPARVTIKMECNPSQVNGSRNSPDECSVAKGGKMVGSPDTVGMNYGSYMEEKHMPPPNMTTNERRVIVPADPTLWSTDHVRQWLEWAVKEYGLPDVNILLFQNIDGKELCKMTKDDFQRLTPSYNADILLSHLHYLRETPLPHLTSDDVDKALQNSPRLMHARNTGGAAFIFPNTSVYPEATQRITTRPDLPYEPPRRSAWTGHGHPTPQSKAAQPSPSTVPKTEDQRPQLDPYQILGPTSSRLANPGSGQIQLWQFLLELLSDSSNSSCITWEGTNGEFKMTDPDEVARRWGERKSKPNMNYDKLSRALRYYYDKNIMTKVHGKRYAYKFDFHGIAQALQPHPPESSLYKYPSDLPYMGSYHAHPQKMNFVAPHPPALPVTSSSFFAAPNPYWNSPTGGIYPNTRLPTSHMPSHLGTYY
In outline: as §1

The target of experiment [5] is ELF1 (Homo sapiens, UniProt P32519 1-619). In outline: as §1
Sequence of ELF1 (P32519 whole entry): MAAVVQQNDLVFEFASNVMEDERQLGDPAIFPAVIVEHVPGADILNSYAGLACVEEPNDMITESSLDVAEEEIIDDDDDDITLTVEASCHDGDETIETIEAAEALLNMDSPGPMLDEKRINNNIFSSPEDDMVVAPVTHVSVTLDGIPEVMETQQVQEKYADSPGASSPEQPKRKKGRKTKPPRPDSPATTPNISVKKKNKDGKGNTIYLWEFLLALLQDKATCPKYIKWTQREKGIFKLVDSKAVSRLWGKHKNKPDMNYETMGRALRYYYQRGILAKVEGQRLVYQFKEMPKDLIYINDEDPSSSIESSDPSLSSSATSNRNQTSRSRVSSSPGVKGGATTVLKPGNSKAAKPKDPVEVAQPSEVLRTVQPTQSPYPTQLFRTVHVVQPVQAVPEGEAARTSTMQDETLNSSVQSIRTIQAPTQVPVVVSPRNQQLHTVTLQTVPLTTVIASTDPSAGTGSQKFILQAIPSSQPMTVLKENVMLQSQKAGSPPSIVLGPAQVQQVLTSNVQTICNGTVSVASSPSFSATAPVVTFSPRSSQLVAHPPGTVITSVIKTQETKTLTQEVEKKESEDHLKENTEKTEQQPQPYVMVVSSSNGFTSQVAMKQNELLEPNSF
Experiment [6] concerns the target T5, EHF (Homo sapiens, UniProt Q9NZC4 1-300).
T5 sequence: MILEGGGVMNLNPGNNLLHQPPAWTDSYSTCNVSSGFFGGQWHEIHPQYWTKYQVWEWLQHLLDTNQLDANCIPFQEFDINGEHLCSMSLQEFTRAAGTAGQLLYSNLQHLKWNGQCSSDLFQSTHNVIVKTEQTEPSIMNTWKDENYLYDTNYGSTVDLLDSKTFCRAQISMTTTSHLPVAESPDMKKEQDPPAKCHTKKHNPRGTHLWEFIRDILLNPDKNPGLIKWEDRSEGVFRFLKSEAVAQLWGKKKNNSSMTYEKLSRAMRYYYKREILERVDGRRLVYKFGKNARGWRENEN
In outline: as §1

In experiment [7] the target is SPI1 (Homo sapiens, UniProt P17947 1-270). The method, boiled down:
as §1

The target in experiment [8] is SPIB (Homo sapiens, UniProt Q01892 1-262). The method, boiled down: as §1
Sequence of SPIB (Q01892 whole entry): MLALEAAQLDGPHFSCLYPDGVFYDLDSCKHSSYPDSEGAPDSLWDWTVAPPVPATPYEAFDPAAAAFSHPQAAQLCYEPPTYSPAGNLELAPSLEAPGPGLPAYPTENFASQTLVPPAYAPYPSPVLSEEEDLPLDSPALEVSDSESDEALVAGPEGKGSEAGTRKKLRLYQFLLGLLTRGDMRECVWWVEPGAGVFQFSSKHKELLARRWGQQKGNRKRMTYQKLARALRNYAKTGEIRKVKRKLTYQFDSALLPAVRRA
The target of experiment [9] is T6, ELK3 (Homo sapiens, UniProt P41970 1-407).
T6 sequence: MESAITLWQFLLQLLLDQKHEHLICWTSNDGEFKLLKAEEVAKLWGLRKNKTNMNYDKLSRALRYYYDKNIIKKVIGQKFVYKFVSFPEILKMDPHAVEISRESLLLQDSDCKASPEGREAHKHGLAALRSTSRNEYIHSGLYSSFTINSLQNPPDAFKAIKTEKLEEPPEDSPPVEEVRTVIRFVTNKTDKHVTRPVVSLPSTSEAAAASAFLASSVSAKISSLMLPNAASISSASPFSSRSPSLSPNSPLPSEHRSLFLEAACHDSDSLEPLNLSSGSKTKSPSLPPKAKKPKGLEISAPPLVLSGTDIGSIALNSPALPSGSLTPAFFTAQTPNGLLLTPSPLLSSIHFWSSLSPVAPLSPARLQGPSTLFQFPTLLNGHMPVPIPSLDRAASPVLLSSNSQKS
The method, boiled down:
as §1

Experiment [10] addresses T7, FEV (Homo sapiens, UniProt Q99581 1-238).
T7 sequence: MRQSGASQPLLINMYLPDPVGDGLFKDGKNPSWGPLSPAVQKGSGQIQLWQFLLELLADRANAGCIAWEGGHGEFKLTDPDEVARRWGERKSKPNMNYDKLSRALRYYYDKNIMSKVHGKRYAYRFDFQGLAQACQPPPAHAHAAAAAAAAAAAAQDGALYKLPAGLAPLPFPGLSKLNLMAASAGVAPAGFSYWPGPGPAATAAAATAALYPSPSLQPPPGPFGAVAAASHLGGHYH
The method, boiled down: as §1

In experiment [11] the target is ETV5 (Homo sapiens, UniProt P41161 1-510). In outline:
as §1

For experiment [12], the target named is T8, SPIC (Homo sapiens, UniProt Q8N5J4 1-248).
T8 sequence: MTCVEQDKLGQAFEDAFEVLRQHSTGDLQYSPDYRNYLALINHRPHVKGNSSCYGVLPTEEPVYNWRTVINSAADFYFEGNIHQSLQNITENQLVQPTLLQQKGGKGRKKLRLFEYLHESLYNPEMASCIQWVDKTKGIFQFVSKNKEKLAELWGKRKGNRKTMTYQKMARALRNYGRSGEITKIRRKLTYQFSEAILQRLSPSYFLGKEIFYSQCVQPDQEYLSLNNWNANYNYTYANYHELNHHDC
In outline: as §1

Experiment [13] concerns the target ELF4 (Homo sapiens, UniProt Q99607 1-663). In outline: as §1
Experiment [14] deals with T9, ELK4 (Homo sapiens, UniProt P28324-2 1-405).
T9 sequence: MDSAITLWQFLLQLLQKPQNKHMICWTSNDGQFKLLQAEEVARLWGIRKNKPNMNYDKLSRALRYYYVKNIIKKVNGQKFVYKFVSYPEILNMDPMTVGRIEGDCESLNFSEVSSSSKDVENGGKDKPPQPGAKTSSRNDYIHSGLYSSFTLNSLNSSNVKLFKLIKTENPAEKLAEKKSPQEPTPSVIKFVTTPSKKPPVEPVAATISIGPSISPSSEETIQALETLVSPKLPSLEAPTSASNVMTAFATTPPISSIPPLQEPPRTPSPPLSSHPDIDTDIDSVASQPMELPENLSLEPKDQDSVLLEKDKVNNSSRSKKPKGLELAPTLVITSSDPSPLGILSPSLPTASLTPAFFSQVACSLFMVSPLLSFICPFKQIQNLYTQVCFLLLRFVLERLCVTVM
In outline: as §1

In experiment [15] the target is T10, ETV2 (Homo sapiens, UniProt O00321 1-342).
T10 sequence: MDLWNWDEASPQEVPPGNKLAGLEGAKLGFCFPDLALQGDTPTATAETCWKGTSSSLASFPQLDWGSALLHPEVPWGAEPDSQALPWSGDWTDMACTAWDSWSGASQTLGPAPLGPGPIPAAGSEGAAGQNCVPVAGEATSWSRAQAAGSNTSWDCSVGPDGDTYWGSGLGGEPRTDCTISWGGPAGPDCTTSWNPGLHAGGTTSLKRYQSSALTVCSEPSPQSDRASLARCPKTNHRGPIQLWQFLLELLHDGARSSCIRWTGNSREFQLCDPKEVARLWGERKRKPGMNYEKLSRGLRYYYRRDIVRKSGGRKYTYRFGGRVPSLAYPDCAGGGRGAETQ
The method, boiled down:
as §1

The target in experiment [16] is T11, ELF3 (Homo sapiens, UniProt P78545 1-371).
T11 sequence: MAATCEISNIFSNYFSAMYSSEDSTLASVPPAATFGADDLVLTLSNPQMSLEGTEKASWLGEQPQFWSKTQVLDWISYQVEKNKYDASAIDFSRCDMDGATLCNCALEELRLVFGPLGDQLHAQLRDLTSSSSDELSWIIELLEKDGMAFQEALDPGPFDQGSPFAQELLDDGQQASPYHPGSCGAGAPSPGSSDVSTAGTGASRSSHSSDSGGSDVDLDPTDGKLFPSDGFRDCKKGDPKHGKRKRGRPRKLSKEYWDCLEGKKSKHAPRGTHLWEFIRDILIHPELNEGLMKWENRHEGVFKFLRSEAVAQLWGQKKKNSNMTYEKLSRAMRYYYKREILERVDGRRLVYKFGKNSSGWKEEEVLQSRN
The method, boiled down: as §1

In experiment [17] the target is ETV1 (Homo sapiens, UniProt P50549 1-477). In outline: as §1
Sequence of ETV1 (P50549 whole entry): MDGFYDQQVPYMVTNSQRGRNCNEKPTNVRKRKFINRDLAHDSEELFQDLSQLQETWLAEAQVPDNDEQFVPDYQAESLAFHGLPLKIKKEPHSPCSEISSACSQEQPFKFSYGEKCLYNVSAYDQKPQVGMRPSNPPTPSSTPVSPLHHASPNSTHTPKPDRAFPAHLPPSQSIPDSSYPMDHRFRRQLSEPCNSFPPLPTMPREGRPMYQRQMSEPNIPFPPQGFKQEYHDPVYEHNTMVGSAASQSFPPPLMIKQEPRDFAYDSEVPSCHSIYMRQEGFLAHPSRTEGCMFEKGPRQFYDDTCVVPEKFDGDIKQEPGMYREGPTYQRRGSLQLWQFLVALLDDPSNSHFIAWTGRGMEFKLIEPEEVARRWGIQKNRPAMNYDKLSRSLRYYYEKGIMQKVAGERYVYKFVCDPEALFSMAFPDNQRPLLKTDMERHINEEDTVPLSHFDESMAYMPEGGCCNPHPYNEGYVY

Sequence of ELF4 (Q99607 whole entry): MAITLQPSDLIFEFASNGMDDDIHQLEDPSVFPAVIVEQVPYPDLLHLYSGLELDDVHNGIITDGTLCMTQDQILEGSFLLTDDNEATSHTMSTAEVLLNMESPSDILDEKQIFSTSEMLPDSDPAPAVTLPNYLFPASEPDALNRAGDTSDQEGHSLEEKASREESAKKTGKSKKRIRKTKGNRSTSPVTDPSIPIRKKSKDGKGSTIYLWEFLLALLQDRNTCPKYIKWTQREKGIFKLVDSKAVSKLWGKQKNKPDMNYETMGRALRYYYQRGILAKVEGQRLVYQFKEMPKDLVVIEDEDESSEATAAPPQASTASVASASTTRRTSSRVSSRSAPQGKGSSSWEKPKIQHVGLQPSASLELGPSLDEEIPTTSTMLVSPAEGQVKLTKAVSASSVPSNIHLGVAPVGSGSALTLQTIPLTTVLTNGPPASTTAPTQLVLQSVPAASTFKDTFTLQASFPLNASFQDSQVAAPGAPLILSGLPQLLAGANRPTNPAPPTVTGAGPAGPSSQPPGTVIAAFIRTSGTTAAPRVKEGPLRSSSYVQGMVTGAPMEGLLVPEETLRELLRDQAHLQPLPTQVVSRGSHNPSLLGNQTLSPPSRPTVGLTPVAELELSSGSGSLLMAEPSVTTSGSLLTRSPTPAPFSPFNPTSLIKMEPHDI
Sequence of ETV5 (P41161 whole entry): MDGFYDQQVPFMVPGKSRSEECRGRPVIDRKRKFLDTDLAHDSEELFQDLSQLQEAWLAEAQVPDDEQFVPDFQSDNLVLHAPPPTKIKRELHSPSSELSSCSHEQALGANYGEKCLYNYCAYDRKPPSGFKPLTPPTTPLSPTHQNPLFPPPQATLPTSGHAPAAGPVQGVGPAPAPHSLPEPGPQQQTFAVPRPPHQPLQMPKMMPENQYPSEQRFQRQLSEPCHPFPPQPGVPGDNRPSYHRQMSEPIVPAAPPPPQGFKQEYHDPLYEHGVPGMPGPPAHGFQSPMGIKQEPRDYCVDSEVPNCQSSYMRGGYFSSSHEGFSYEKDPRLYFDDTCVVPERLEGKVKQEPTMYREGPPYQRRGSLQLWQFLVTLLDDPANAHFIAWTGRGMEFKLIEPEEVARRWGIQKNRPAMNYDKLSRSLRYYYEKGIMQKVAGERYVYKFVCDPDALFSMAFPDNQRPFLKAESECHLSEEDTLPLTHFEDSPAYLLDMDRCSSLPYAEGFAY

For the sequence CACCAA, the binding signal in [1] was 1.02 fold enrichment (6-mer frequency, TF over GST control); in experiment [2], 1.16 fold enrichment (6-mer frequency, TF over GST control); in experiment [3], 1.03 fold enrichment (6-mer frequency, TF over GST control); in experiment [4] it was 1.07 fold enrichment (6-mer frequency, TF over GST control); in experiment [5], 1.12 fold enrichment (6-mer frequency, TF over GST control); in experiment [6] it was 1.06 fold enrichment (6-mer frequency, TF over GST control). Also, the binding signal in [7] is 1.07 fold enrichment (6-mer frequency, TF over GST control); in [8], 1.04 fold enrichment (6-mer frequency, TF over GST control); in experiment [9] it was 1.15 fold enrichment (6-mer frequency, TF over GST control); in experiment [10] it was 1.12 fold enrichment (6-mer frequency, TF over GST control); in experiment [11], 1.1 fold enrichment (6-mer frequency, TF over GST control); in experiment [12], 1.12 fold enrichment (6-mer frequency, TF over GST control). Moreover, the binding signal in [13] was 1.12 fold enrichment (6-mer frequency, TF over GST control); in [14], 1.13 fold enrichment (6-mer frequency, TF over GST control); in [15], 1.12 fold enrichment (6-mer frequency, TF over GST control); in [16], 1.1 fold enrichment (6-mer frequency, TF over GST control); in [17], 1.01 fold enrichment (6-mer frequency, TF over GST control).

For the sequence TGCACA, the binding signal was 1.18 fold enrichment (6-mer frequency, TF over GST control) in experiment [1]; 1.18 fold enrichment (6-mer frequency, TF over GST control) in experiment [2]; 1.03 fold enrichment (6-mer frequency, TF over GST control) in experiment [3]; 1.09 fold enrichment (6-mer frequency, TF over GST control) in [4]; 1.1 fold enrichment (6-mer frequency, TF over GST control) in experiment [5]; 1.02 fold enrichment (6-mer frequency, TF over GST control) in experiment [6]. Further, the binding signal in experiment [7] is 1.05 fold enrichment (6-mer frequency, TF over GST control); in [8], 1.13 fold enrichment (6-mer frequency, TF over GST control); in experiment [9], 1.2 fold enrichment (6-mer frequency, TF over GST control); in experiment [10], 1.14 fold enrichment (6-mer frequency, TF over GST control); in experiment [11], 1.13 fold enrichment (6-mer frequency, TF over GST control); in experiment [12] it was 1.15 fold enrichment (6-mer frequency, TF over GST control). In addition, the binding signal in [13] is 1.12 fold enrichment (6-mer frequency, TF over GST control); in experiment [14] it was 1.11 fold enrichment (6-mer frequency, TF over GST control); in experiment [15], 1.15 fold enrichment (6-mer frequency, TF over GST control); in experiment [16], 1.26 fold enrichment (6-mer frequency, TF over GST control); in [17], 1.09 fold enrichment (6-mer frequency, TF over GST control).

Values taken from article PMC7862700, “An all-to-all approach to the identification of sequence-specific readers for epigenetic DNA modifications on cytosine”.
